Results filed as inconclusive are left out. Unmarked numbers belong to inactive results. Calls of active or inactive are those of the source. Calls come from the whole dose curve; as a rule, active = well fitted inhibition curve with a large enough effect; inconclusive = small, poorly fitted or top-dose-only effect; inactive = no such curve, though single readings can be large or run the other way.
% is set by controls: 0 for no effect and ±100 for the full control effect; potency is the fitted concentration of half-maximal effect.

This assay has as its target Aldehyde dehydrogenase 1A1 (Homo sapiens) (UniProt P00352). Kind of assay: qHTS for Inhibitors of the Aldehyde Dehydrogenase Family (ALDH1A1) Confirmatory screens (AID 2061316). Note: nearly all actives have a fitted effect of over 65% in size. The conditions noted are these: ALDH inhibition qHTS; series mostly up to 47.3 µM; activity change, negative = inhibition: at the top concentration.
Consider `N#CNC(=O)c1ccc(-n2cccc2/C=C2\NC(=O)N(CC(=O)Nc3cccc(F)c3)C2=O)cc1`, for which the “activity change, negative = inhibition” value is -8%.

Consider `Cc1c(-c2ccccc2)no[n+]1[O-]`, for which the “activity change, negative = inhibition” value was -22.8%.

For `c1cn2cc(-c3ccc4cn[nH]c4c3)nc(Nc3ccc(N4CCOCC4)cc3)c2n1`, the call was inactive.

As for `O=C(O)CN1C(=O)N/C(=C\c2cccn2-c2ccc(P(=O)(O)O)cc2)C1=O`, the Potency was 7.98 µM (active).

`O=c1[nH]c(CN2CCOCC2)nc2sc3c(c12)CCC3`: the “activity change, negative = inhibition” value is -11%.

With `Cc1nnc(CN(C)c2ncnc3ccc(-c4ccc5c(c4)OCO5)cc23)o1`, the Potency is 14.2 µM (active).

Regarding `S=C(Nc1ccccn1)c1ccccn1`, the Potency was 5.65 µM (active).

Take `CC(C)(C)Nc1nc(C#N)nc(Nc2ccccc2)n1`: the “activity change, negative = inhibition” value is -19.1%.

For the compound `CN(C)c1cccc(-c2csc(N3CCC(C(N)=O)CC3)n2)c1`, the Potency was 11.3 µM (active).

Consider `Cc1cc(C)nc(NC(=S)N2CCN(c3ccc4nsnc4c3)CC2)c1`, for which the Potency is 1.79 µM (active).

On to `COc1ccc(C(=O)N(Cc2ccco2)Cc2cccs2)c(O)c1`, for which the Potency is 12.7 µM (active).

`CC(=O)c1ccc(N2CCN(S(=O)(=O)c3ccc4c(c3)n(C)c(=O)n4C)CC2)cc1`: the “activity change, negative = inhibition” value is -0.0343%.

Take `Cc1noc(C)c1-c1ccc2ncnc(NCc3ccc(F)cc3)c2c1`: the Potency was 20.1 µM (active).

On to `Cc1c(Cl)cccc1NS(=O)(=O)c1cc2c(cc1F)NC(=O)CC2`, for which the “activity change, negative = inhibition” value was -4.44%.

`CCOC(=O)c1ccc(O)c2ncc(N3CCC(C(=N)N)CC3)cc12`: the “activity change, negative = inhibition” value was -22.6%.

As to `O=S1(=O)CCN(Cc2cc(NCC3CCOCC3)c3[nH]c(-c4ccccc4)cc3c2)CC1`, the “activity change, negative = inhibition” value is -6.58%.

Regarding `O=C1c2ccccc2NC(c2ccc(-c3ccc(F)cc3)o2)N1O` (stereo unspecified), the Potency was 2.52 µM (active).

In the case of `Cc1cc(C)nc(NC(=S)N2CCN(c3cncc4ccccc34)CC2)c1`, the Potency is 5.65 µM (active).

As to `COc1ccc(-c2csc(NC(=O)c3ccncc3NS(=O)(=O)c3ccc(C)cc3)n2)cc1`, the Potency is 22.5 µM (active).

Take `O=S(=O)(Nc1cc(O)cc2cccnc12)c1ccc(Cl)s1`: the Potency was 4 µM (active).

Take `O=C1CCc2cc(S(=O)(=O)Nc3cc(F)cc(Cl)c3)c(F)cc2N1`: the outcome was inactive.
